Several values for one entry are separate records, joined by “and”; a condition that tells them apart may be missing. Identical values can stand only once. Inconclusive results are not listed. Entries that show only a call come without a potency. Activity calls are given as the source filed them. Unless noted, calls follow the shape of the dose curve; as a rule, active = well fitted curve in the direction sought with a large enough effect; inconclusive = small, poorly fitted or top-dose-only effect, or another doubt; inactive = no such curve, though single readings can be large; an effect the other way counts as inactive or inconclusive.
How the values were obtained:
[1] = molecular target: Cytochrome P450 3A4 (Homo sapiens) (UniProt P08684); experiment: qHTS Assay for Inhibitors and Substrates of Cytochrome P450 3A4 (AID 884); also: nearly all actives have a fitted effect of over 50% in size; also: potency is read from the fitted curve at half-maximal effect
Method in brief: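 Luminescent readout of luciferin produced by CYP3A4 (20 nM) dealkylation of Luciferin-PPXE, 25 uM (its KM). NADPH-driven reaction ran 60 min at RT after 10 min compound preincubation; data scaled to 57 uM ketoconazole as 100% inhibition.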

[2] = MultiTox-Fluor Cytotoxicity Assay - LYMP1-001 - Live Cells (AID 947)
[3] = MultiTox-Fluor Cytotoxicity Assay - LYMP1-002 - Dead Cells (AID 960); also: nearly all actives have a fitted effect of over 60% in size
Method in brief: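 Dead-cell fluorescence (Ex/Em 485/520) after 16 h compound exposure at 37 C of LYMP1-002 lymphoblastoid cells in complete medium; AC50 by Hill equation, with data scaled between DMSO and 15 uM tetraoctylammonium bromide.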

[4] = Cell Viability - LYMP2-009 (AID 968); also: series mostly up to about 92 µM; nearly all actives have a fitted effect of over 55% in size
[5] = Cell Viability - LYMP2-015 (AID 971); also: nearly all actives have a fitted effect of over 55% in size
Method in brief: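 Cytotoxicity readout: decrease in intracellular ATP (CellTiter-Glo luminescence) in 2500 LYMP2-015 lymphoblastoid cells/well after 24 h compound exposure at 37 C. Concentration-response data fitted with the standard Hill equation to give AC50.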

[6] = molecular target: Estrogen receptor (Homo sapiens) (UniProt P03372); experiment: qHTS assay for small molecule antagonists of estrogen receptor alpha signaling (AID 588513; active = well fitted curve in the direction sought with a large enough effect in the signal ratio, with a control signal flat, not every such curve was filed as active; the % refers to the signal ratio)
Method in brief: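 Antagonist mode: inhibition of 0.5 nM 17-beta-estradiol-driven beta-lactamase reporter in HEK 293 ER-alpha-UAS-bla cells, 18 h at 37C, CCF4 readout after 2 h at RT. Normalised to estradiol and DMSO; titration fitted to Hill.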

[7] = molecular target: Peroxisome proliferator-activated receptor gamma (Homo sapiens) (UniProt P37231); experiment: qHTS assay for small molecule agonists of peroxisome proliferator-activated receptor gamma signaling (AID 588536; active = well fitted curve in the direction sought with a large enough effect in the signal ratio, with a control signal flat, not every such curve was filed as active; the % refers to the signal ratio)
Method in brief: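 Beta-lactamase reporter read-out: CCF4 fluorescence (ex 405, em 460/530 nm) after 2 h at RT. HEK293 GeneBLAzer cells were treated for 16 h at 37 C. Hill fits gave EC50 and efficacy versus 2 uM rosiglitazone (100%) and DMSO (0%).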

[8] = molecular target: Vitamin D3 receptor (Homo sapiens) (UniProt P11473); experiment: qHTS assay for small molecule agonists of vitamin D receptor signaling (AID 588543; calls by dose curve)
Method in brief: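 Agonist-mode beta-lactamase reporter: HEK293T VDR-UAS-bla cells in charcoal-stripped 2% FBS, compound series 16 h 37 C, CCF4 2 h RT. EC50 from Hill fit, scaled against DMSO and 50 nM calcitriol control.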

[9] = qHTS assay for small molecule agonists of retinoid X receptor alpha signaling (AID 588544; calls by dose curve); settings: HEK293T RXRa-UAS-bla, beta-lactamase reporter, 18 h; 530 nm emission
[10] = molecular target: Retinoic acid receptor RXR-alpha (Homo sapiens) (UniProt P19793); experiment: as above
[11] = molecular target: Thyroid hormone receptor beta (Homo sapiens) (UniProt P10828); experiment: qHTS assay for small molecule antagonists of thyroid hormone receptor beta signaling (AID 588547; active = well fitted inhibition curve with a large enough effect in the signal ratio, with a control signal flat, not every such curve was filed as active; the % refers to the signal ratio;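 also: cells stimulated with 0.4 nM T3 agonist during compound exposure; series mostly up to about 77 µM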); settings: TR-UAS-bla HEK293, beta-lactamase ratio, antagonist mode, 18 h
Method in brief: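 TR-UAS-bla GripTite HEK293 cells in 2% charcoal/dextran FBS medium were preincubated 4 h at 37 C, given compound (0.59 nM to 92 uM) plus 0.4 nM T3 (final) for 18 h, then CCF4 for 2 h at RT; Hill fit gave IC50.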

[12] = qHTS assay for small molecule activators of the p53 signaling pathway (AID 651743; active = well fitted activation curve with a large enough effect in the signal ratio, not every such curve was filed as active; the % refers to the signal ratio; also: series mostly up to about 92 µM); settings: HCT-116 p53RE-bla, beta-lactamase FRET ratio, 16 h; activation: stronger effect = higher value
Method in brief: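 Agonist-mode quantitative HTS in HCT-116 cells carrying a p53-response-element beta-lactamase reporter; 16 h compound treatment at 37 C, then FRET substrate loading for 2 h at room temperature and fluorescence read.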

[13] = qHTS assay for small molecule disruptors of the mitochondrial membrane potential - 1 hr assay (AID 651754; calls by dose curve; also: nearly all actives have a fitted effect of over 35% in size)
Method in brief: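 Mitochondrial potential in living HepG2 cells after 1 hr compound treatment at 37C was read with Mito-MPS dye added for a further 30 min. Red aggregate and green monomer fluorescence were measured; loss of potential leaves dye as cytoplasmic monomers.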

[14] = qHTS assay for small molecule disruptors of the mitochondrial membrane potential - 5 hr assay (AID 651755; calls by dose curve; also: nearly all actives have a fitted effect of over 40% in size)
Method in brief: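 Seed HepG2 overnight, add compound, incubate 5 hr at 37C and 5% CO2, stain 30 min with Mito-MPS, then measure monomer (490/535 nm) and aggregate (540/590 nm) fluorescence.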

[15] = molecular target: Tumor necrosis factor (Homo sapiens) (UniProt P01375); experiment: qHTS assay to identify small molecules that stimulate Tumor Necrosis Factor-alpha (TNF-alpha) secretion (AID 651757; active = well fitted curve in the direction sought with a large enough effect in the signal ratio; the % refers to the signal ratio)
Method in brief: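 Secreted TNF-alpha quantified by TR-FRET sandwich of two labeled anti-TNF-alpha antibodies, incubated 3 hr at room temperature. Preceded by 17 hr, 37 C compound treatment of THP-1 cells at 3000 cells/well.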

[16] = qHTS assay for environmental chemicals that activate the Aryl hydrocarbon Receptor (AhR) signaling pathway (AID 651777); settings: 1A2-DRE human hepatoma cells, luciferase, 24 h; activation: stronger effect = higher value; also: nearly all actives have a fitted effect of over 15% in size
Method in brief: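 1A2-DRE human hepatoma reporter line; 1,200 cells/well; cmpd or DMSO 24 h, 37 C/5% CO2; One-Glo 30 min RT; luciferase lum.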

[17] = qHTS assay for small molecule agonists of the antioxidant response element (ARE) signaling pathway measured by Nrf2-dependant transcriptional activity (AID 720636; active = well fitted curve in the direction sought with a large enough effect in the repeat runs; an effect the other way counts as inactive or inconclusive;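 also: HepG2 cells with an ARE-driven luciferase reporter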)
Method in brief: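 Cells: ARE-luc HepG2 with Nrf2-responsive luciferase. Medium contained 1% dialyzed FBS. Compound exposure lasted 16 hr at 37 C and 5% CO2, followed by ONE-Glo luciferase detection.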

[18] = qHTS assay for small molecule antagonists of the retinoid-related orphan receptor gamma (ROR-gamma) signaling pathway - cell viability counter screen (AID 720652; active = well fitted curve in the direction sought with a large enough effect in the repeat runs; an effect the other way counts as inactive or inconclusive;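 also: CHO reporter cells with doxycycline-induced ROR-gamma expression; series mostly up to about 92 µM; compound exposure lasted 16 hr before ATP read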)
Method in brief: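 Cytotoxicity counter screen: intracellular ATP (CellTiter-Glo luminescence) measured in the doxycycline-induced CHO RORE-luciferase reporter line after 16 hr compound exposure at 37 C, 5% CO2.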

[19] = molecular target: Nuclear receptor subfamily 1 group I member 2 (Rattus norvegicus) (UniProt Q9R1A7); experiment: qHTS assay for small molecule activators of the rat pregnane X receptor (rPXR) signaling pathway (AID 651751; call rule not given here); settings: rPXR reporter cells, luciferase (One-Glo), 24 h
[20] = qHTS assay for small molecule activators of the human pregnane X receptor (PXR) signaling pathway (AID 720659; call rule not given here)

Sequence of Peroxisome proliferator-activated receptor gamma (Homo sapiens) (P37231 whole entry, looked up): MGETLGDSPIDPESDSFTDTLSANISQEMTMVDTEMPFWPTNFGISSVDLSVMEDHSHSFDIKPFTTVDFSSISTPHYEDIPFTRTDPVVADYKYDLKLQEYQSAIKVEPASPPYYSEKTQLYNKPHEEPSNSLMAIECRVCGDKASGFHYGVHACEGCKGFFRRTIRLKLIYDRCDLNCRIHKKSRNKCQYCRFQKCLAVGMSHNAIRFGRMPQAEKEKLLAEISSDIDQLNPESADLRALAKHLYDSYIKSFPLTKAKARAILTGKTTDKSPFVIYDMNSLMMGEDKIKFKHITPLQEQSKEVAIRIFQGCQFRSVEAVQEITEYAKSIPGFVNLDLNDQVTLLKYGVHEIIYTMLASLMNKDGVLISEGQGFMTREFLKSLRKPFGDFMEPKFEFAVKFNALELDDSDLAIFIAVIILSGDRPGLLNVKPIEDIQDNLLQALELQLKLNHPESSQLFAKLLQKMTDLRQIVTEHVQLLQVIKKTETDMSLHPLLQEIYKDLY
Sequence of Retinoic acid receptor RXR-alpha (Homo sapiens) (P19793 whole entry, looked up): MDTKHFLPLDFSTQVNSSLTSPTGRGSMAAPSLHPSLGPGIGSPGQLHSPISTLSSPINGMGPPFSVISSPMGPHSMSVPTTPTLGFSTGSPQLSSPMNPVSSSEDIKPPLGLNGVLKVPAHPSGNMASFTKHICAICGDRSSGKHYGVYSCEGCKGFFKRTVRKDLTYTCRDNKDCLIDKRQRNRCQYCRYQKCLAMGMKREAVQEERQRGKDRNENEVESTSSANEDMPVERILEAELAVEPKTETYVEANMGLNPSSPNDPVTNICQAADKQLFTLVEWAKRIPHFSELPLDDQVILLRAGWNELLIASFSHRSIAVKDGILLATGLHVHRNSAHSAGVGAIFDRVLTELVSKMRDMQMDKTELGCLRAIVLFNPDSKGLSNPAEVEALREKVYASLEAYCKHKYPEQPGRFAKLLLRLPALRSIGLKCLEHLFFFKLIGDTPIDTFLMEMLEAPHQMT
Sequence of Tumor necrosis factor (Homo sapiens) (P01375 whole entry, looked up): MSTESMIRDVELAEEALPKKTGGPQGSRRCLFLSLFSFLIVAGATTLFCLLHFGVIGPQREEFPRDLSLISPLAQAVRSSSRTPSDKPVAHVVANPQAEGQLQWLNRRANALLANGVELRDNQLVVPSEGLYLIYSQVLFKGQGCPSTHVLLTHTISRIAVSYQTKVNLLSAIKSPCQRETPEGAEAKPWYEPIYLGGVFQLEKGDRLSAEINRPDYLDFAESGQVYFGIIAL
Sequence of Thyroid hormone receptor beta (Homo sapiens) (P10828 whole entry, looked up): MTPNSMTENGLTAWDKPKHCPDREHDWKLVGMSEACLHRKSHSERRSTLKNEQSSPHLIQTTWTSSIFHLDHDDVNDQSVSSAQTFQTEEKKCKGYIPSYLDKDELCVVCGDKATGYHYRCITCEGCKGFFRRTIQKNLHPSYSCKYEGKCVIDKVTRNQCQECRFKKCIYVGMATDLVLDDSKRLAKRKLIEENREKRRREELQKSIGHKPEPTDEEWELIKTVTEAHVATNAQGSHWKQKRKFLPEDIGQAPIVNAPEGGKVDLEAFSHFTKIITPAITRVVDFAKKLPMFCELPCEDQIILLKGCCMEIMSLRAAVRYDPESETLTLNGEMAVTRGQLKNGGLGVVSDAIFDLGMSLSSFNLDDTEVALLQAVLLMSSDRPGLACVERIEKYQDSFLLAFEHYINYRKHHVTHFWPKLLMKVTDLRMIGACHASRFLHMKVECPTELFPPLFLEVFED
Sequence of Vitamin D3 receptor (Homo sapiens) (P11473 whole entry, looked up): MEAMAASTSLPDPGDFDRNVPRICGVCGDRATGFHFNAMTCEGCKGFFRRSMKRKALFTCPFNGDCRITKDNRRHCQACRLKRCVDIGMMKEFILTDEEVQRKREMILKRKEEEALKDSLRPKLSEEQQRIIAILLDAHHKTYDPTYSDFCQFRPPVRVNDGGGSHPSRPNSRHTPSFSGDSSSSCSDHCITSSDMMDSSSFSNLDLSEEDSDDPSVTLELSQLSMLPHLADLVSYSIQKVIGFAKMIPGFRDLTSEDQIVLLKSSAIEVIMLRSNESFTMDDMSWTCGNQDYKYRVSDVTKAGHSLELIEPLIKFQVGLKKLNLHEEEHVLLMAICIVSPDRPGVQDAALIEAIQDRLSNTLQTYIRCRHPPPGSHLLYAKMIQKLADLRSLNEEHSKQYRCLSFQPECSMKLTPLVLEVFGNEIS
Sequence of Estrogen receptor (Homo sapiens) (P03372 whole entry, looked up): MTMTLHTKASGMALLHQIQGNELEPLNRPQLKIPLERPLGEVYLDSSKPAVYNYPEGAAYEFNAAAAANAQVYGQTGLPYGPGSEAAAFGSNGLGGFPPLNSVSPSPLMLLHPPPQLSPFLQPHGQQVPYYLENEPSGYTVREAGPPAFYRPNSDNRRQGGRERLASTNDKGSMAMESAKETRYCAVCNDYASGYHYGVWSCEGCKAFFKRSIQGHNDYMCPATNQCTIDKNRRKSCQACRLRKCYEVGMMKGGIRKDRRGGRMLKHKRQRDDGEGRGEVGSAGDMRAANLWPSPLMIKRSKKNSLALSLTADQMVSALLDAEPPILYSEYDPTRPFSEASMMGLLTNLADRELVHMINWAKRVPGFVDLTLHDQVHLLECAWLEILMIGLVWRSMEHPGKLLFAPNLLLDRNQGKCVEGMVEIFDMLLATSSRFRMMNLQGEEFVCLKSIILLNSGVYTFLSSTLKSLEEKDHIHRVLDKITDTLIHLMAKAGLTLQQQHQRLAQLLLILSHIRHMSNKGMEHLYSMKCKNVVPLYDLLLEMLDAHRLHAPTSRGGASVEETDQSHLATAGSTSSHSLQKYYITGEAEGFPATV
Sequence of Cytochrome P450 3A4 (Homo sapiens) (P08684 whole entry, looked up): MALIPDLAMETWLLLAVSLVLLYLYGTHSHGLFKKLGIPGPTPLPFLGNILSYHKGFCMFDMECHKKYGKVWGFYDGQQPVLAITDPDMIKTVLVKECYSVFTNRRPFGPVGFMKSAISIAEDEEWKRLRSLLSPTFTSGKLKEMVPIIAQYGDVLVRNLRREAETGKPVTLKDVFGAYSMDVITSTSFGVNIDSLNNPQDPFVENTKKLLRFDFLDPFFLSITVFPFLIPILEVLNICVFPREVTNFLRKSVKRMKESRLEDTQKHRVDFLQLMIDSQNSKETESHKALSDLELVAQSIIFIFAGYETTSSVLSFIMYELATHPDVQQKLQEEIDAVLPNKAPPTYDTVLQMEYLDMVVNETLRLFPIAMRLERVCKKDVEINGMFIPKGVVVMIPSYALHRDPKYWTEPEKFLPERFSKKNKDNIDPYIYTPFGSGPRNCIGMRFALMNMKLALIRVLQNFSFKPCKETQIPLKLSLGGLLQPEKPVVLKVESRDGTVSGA
Sequence of Nuclear receptor subfamily 1 group I member 2 (Rattus norvegicus) (Q9R1A7 whole entry, looked up): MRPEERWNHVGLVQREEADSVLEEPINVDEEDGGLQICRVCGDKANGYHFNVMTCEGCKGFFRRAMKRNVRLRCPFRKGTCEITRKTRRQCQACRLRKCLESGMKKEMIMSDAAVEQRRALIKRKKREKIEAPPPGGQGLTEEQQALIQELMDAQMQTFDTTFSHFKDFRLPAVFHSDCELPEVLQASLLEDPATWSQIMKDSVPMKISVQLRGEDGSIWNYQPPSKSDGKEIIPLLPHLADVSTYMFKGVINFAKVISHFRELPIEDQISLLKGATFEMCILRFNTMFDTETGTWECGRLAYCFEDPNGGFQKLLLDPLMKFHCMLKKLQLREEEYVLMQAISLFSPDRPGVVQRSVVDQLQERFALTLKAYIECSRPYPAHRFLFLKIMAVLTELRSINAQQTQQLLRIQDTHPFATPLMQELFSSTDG

SMILES | Potency [1] | Potency [2] | Potency [3] | Potency [4] | Potency [5] | Potency [6] | outcome [7] | outcome [8] | max response [9] | outcome [10] | activity change % (negative = inhibition) [11] | activation [12] | Potency [13] | Potency [14] | outcome [15] | activation [16] | Potency [17] | Potency [18] | max response [19] | outcome [20]
COCC(=O)O | inactive | inactive | inactive | inactive | inactive | inactive | inactive | inactive | 0.473% and -13.2% | inactive | -5.02% (inactive) and -7.68% (inactive) | 0.0042% (inactive) and -6.16% (inactive) | inactive | inactive | inactive | -1.91% (inactive) and 0.0528% (inactive) | inactive | inactive | 1.77% (inactive) and 0.862% (inactive) | –
COc1ccc2[nH]cc(CCNc3ncncc3-c3ccccc3C(F)(F)F)c2c1 | 251 nM (active) | – | – | – | – | – | – | – | – | – | – | – | – | – | – | – | – | – | – | –
Nc1ccc(Cl)cc1Cl | – | inactive | inactive | inactive | inactive | inactive | inactive | – | -10.9% | inactive | -5.09% (inactive) and -14.9% (inactive) | -2.62% (inactive) and -5.11% (inactive) | inactive | inactive | inactive | -1.04% (inactive) and 0.693% (inactive) | inactive | inactive | 2.63% (inactive) and 1.63% (inactive) | inactive
Cc1cccc([N+](=O)[O-])c1C | inactive | inactive | inactive | inactive | inactive | inactive | inactive | inactive | -8% and -5.71% | inactive | -0.0299% (inactive) and -1.89% (inactive) | -0.524% (inactive) and 0.427% (inactive) | inactive | inactive | inactive | 0.368% (inactive) and -0.256% (inactive) | inactive | inactive | 1.82% (inactive) and -0.351% (inactive) | inactive
CC(=O)OC/C=C(\C)CCC=C(C)C | inactive | inactive | inactive | inactive | inactive | inactive | inactive | – | 4.32% and -5.25% | inactive | 10.6% (inactive) | -0.898% (inactive) and 4.78% (inactive) | inactive | inactive | inactive | 0.424% (inactive) and -0.161% (inactive) | inactive | inactive | 1.82% (inactive) and -1.93% (inactive) | inactive
CCO | inactive | inactive | – | inactive | inactive | inactive | inactive | inactive | 1.82% | inactive | -1.42% (inactive) | -1.86% (inactive) | inactive | inactive | inactive | -1.26% (inactive) | inactive | inactive | 0.289% (inactive) | inactive
CCCCOCCO | inactive | inactive | inactive | inactive | inactive | inactive | inactive | inactive | -6.03% and -11.6% and -17.6% | inactive | -4.64% (inactive) and -15.2% (inactive) | -0.263% (inactive) and -0.796% (inactive) and -1.77% (inactive) | inactive | inactive | inactive | -1.94% (inactive) and 0.578% (inactive) and 2.45% (inactive) | inactive | inactive | – | inactive
Cc1ccccc1C | inactive | inactive | inactive | inactive | inactive | inactive | inactive | inactive | -0.877% and 16.9% | inactive | 8.96% (inactive) and 15% (inactive) | -3.02% (inactive) and -3.15% (inactive) | inactive | inactive | inactive | 1.3% (inactive) and -0.327% (inactive) | inactive | inactive | -1.06% (inactive) and 4.02% (inactive) | inactive
O=C(O)c1ccc(O)cc1O | inactive | inactive | inactive | inactive | inactive | – | inactive | inactive | -5.03% and -19.7% | inactive | 0.5% (inactive) and 23.9% (inactive) | -0.261% (inactive) and 0.22% (inactive) | inactive | inactive | inactive | 0.974% (inactive) and 0.552% (inactive) | inactive | inactive | 10.9% (inactive) and 2.3% (inactive) | inactive
c1ccccc1 | inactive | inactive | inactive | inactive | inactive | inactive | inactive | inactive | – | – | – | 0.891% (inactive) [middle of 4 runs] | inactive | inactive | inactive | – | inactive | – | – | –
Cc1c(N=C=O)cccc1N=C=O | – | inactive | inactive | inactive | inactive | inactive | inactive | inactive | -9.85% and -4.8% | inactive | 2.21% (inactive) and -0.0232% (inactive) | -0.524% (inactive) and 6.01% (inactive) | – | inactive | inactive | 3.08% (inactive) and 0.198% (inactive) | inactive | inactive | -1.26% (inactive) and -0.744% (inactive) | inactive
C1OCOCO1 | inactive | inactive | inactive | inactive | inactive | – | inactive | – | -5.21% | inactive | 5.08% (inactive) | -3.32% (inactive) | inactive | inactive | inactive | -0.144% (inactive) | inactive | inactive | -2.23% (inactive) | inactive
O=C1CCc2ccccc2O1 | inactive | inactive | inactive | inactive | inactive | inactive | inactive | inactive | -3.26% | inactive | -1.36% (inactive) | -0.942% (inactive) | inactive | inactive | inactive | 0.95% (inactive) | inactive | inactive | 3.11% (inactive) | inactive
O=C(Nc1ccccc1)c1ccccc1O | – | – | – | – | – | – | inactive | – | – | – | – | 20.6% (inactive) | – | – | – | – | – | – | -1.47% (inactive) | –
CCC(C)c1ccccc1O (configuration not stated) | inactive | inactive | inactive | inactive | inactive | – | inactive | inactive | -16.8% and -5.28% and 4.79% | inactive | -2.64% (inactive) and 0.537% (inactive) | – | inactive | inactive | inactive | -0.0817% (inactive) and -0.418% (inactive) and 0.519% (inactive) | inactive | inactive | 11.2% (inactive) and -2.55% (inactive) and 1.18% (inactive) | inactive
COC(=O)c1ccc(C)cc1 | inactive | inactive | – | inactive | inactive | inactive | – | inactive | 8.76% and -8.45% | inactive | -22.1% (inactive) and -12.5% (inactive) | 2.24% (inactive) and -1.53% (inactive) | inactive | inactive | inactive | -1.02% (inactive) and 0.0239% (inactive) | inactive | inactive | 1.84% (inactive) and -0.952% (inactive) | inactive

— PubChem BioAssay (NCATS)
